Compounds without any hit were thinned out: in the full panel of roughly 79,000, 15% have a hit. Active and inactive are the calls of the source. No stated cut-off is given here; in the data, active means growth inhibition above about 70%; inactive means the rest.
What was measured:
[1] = NCI Yeast Anticancer Drug Screen. Data for the rad52 strain (AID 147);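 further: 0% = growth of vehicle-treated control cultures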; details: S. cerevisiae rad52 mutant growth inhibition, stronger effect = higher value
Method in brief: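 Measured: yeast growth inhibition. System: strain with a defined DNA damage repair alteration. Reference: vehicle-treated control cultures.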

[2] = NCI Yeast Anticancer Drug Screen. Data for the wt1 strain (AID 149);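 further: 0% = growth of vehicle-treated wt1 cultures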; details: S. cerevisiae wt1 strain (SPY 50644) growth inhibition, stronger effect = higher value
Method in brief: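 The wt1 strain was treated with compounds, and growth was compared with vehicle-treated cultures to give inhibition.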

[3] = NCI Yeast Anticancer Drug Screen. Data for the rad50EPP+ strain (AID 151);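 further: 0% = growth of vehicle-treated control cultures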; details: S. cerevisiae rad50 mutant strain, stronger effect = higher value
Method in brief: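 One strain with a rad50 alteration (rad50EPP+) was compound-treated, its growth then compared to that of vehicle controls.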

[4] = NCI Yeast Anticancer Drug Screen. Data for the mgt1 strain (AID 153); details: S. cerevisiae mgt1 mutant growth inhibition, stronger effect = higher value
Method in brief: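 After exposure of the mgt1 yeast mutant to compound, growth was measured and reported as inhibition compared with vehicle controls.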

[5] = NCI Yeast Anticancer Drug Screen. Data for the rad50 strain (AID 155);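 further: 0% = growth of vehicle-only cultures of the same strain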; details: S. cerevisiae rad50 strain growth inhibition, stronger effect = higher value
Method in brief: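 Cells are treated with compound, grown, and their growth is then scored against vehicle-only cultures of the same repair-deficient yeast strain.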

[6] = NCI Yeast Anticancer Drug Screen. Data for the mec2-1 strain (AID 157); details: S. cerevisiae mec2-1 strain, stronger effect = higher value
Method in brief: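 Test agents were screened against the mec2-1 yeast strain, with defined DNA repair or cell cycle alteration. Growth was scored as inhibition against vehicle-only controls.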

[7] = NCI Yeast Anticancer Drug Screen. Data for the rad14 strain (AID 159);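 further: 0% = growth of vehicle-treated control cultures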; details: S. cerevisiae rad14 strain growth inhibition, stronger effect = higher value
Method in brief: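 Readout: yeast growth inhibition, referenced to vehicle-only cultures. Strain bears a defined alteration in DNA damage repair.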

[8] = NCI Yeast Anticancer Drug Screen. Data for the sgs1 mgt1 strain (AID 161);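 further: 0% = growth of cultures given vehicle only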; details: S. cerevisiae sgs1 mgt1 strain, stronger effect = higher value
Method in brief: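 Mutant yeast exposed to compound; growth scored against vehicle-only wells.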

[9] = NCI Yeast Anticancer Drug Screen. Data for the CLN2oe strain (AID 163);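 further: 0% = growth of vehicle-only control cultures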; details: S. cerevisiae CLN2oe strain, stronger effect = higher value
Method in brief: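 Here, growth inhibition in a cell-cycle-altered yeast strain after compound exposure was quantified against vehicle control growth.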

[10] = NCI Yeast Anticancer Drug Screen. Data for the cln2 rad14 strain (AID 165);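 further: 0% = growth equal to vehicle treated cultures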; details: S. cerevisiae cln2 rad14 strain, stronger effect = higher value
Method in brief: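 Growth of compound-exposed yeast (cln2 rad14 genotype) measured and expressed as inhibition relative to vehicle.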

[11] = NCI Yeast Anticancer Drug Screen. Data for the bub3 strain (AID 167); details: S. cerevisiae bub3 mutant strain, stronger effect = higher value
Method in brief: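 Part of a panel of yeast mutants defective in DNA damage repair or cell cycle regulation. Each strain is grown with compound, and inhibition is calculated relative to solvent-treated cultures.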

[12] = NCI Yeast Anticancer Drug Screen. Data for the wt2 strain (AID 169);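 further: 0% = growth of vehicle-treated yeast cultures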; details: S. cerevisiae wt2 strain growth inhibition, stronger effect = higher value
Method in brief: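 Genetically defined yeast strains from a DNA-repair/cell-cycle panel were used. Compound-exposed yeast growth was measured, and the inhibition was calculated relative to vehicle treatment.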

[13] = NCI Yeast Anticancer Drug Screen. Data for the mlh1 strain (AID 171);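 further: 0% = growth of vehicle-treated control cultures of the same strain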; details: S. cerevisiae mlh1 strain growth inhibition, stronger effect = higher value
Method in brief: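 Here the genetically defined yeast mutant is grown with each compound, and the extent to which its growth falls below that of vehicle-exposed cells is reported.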

[14] = NCI Yeast Anticancer Drug Screen. Data for the sgs1 strain (AID 173);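 further: 0% = growth of vehicle-only control cultures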; details: S. cerevisiae sgs1 mutant, stronger effect = higher value
Method in brief: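 Relative growth inhibition, referenced to vehicle, was determined in a yeast strain with a defined alteration affecting DNA damage repair or cell cycle control after compound exposure.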

[15] = NCI Yeast Anticancer Drug Screen. Data for the mlh1 rad18 strain (AID 175); details: S. cerevisiae mlh1 rad18 strain growth inhibition, stronger effect = higher value
Method in brief: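 In this whole-cell yeast screen, a strain with altered DNA damage repair is challenged with compound, and its growth is measured against matched vehicle-treated controls.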

[16] = NCI Yeast Anticancer Drug Screen. Data for the rad18 strain (AID 177); details: S. cerevisiae rad18 mutant growth inhibition, stronger effect = higher value
Method in brief: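 Screen uses a yeast strain with a defined lesion in DNA damage repair; compound effect is read as loss of growth compared to untreated vehicle cultures.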

[17] = at 5.0 µM (retest, dose inferred, filed as 0.5)
[18] = at 50.0 µM (retest, dose inferred, filed as 5.0)

Measured: growth inhibition

O=C(/N=N/C(=O)Oc1ccccc1)Oc1ccccc1
active: [5]; [18] 96% | [6]; [18] 97% | [15]; [18] 98%
inactive: [1]; at 1.2 µM -49% | [1]; at 3.7 µM -54% | [1]; at 11.0 µM -52% | [1]; at 33.0 µM -38% | [1]; at 100.0 µM 24% | [2]; at 1.2 µM -57% | [2]; at 3.7 µM -51% | [2]; at 11.0 µM -46% | [2]; at 33.0 µM -32% | [2]; at 100.0 µM 37% | [3]; at 1.2 µM -87% | [3]; at 3.7 µM -110% | [3]; at 11.0 µM -106% | [3]; at 33.0 µM -46% | [3]; at 100.0 µM -82% | [4]; at 1.2 µM -61% | [4]; at 3.7 µM -61% | [4]; at 11.0 µM -63% | [4]; at 33.0 µM -29% | [4]; at 100.0 µM 57% | [5]; at 1.2 µM -81% | [5]; at 3.7 µM -66% | [5]; [17] 30% | [5]; at 11.0 µM -107% | [5]; at 33.0 µM -40% | [5]; at 50.0 µM 56.4% | [5]; at 100.0 µM 45% | [6]; at 1.2 µM -97% | [6]; at 3.7 µM -47% | [6]; [17] 53% | [6]; at 11.0 µM -87% | [6]; at 33.0 µM -52% | [6]; at 50.0 µM 8.5% | [6]; at 100.0 µM -16% | [7]; at 1.2 µM -26% | [7]; at 3.7 µM -26% | [7]; at 11.0 µM -10% | [7]; at 33.0 µM -15% | [7]; at 100.0 µM 5% | [8]; [17] -29% | [8]; [18] 39% | [8]; at 50.0 µM 48.6% | [9]; at 1.2 µM 9% | [9]; at 3.7 µM 22% | [9]; at 11.0 µM 16% | [9]; at 33.0 µM 40% | [9]; at 100.0 µM 40% | [10]; [17] 5% | [10]; [18] 59% | [10]; at 50.0 µM 43.6% | [11]; at 1.2 µM -25% | [11]; at 3.7 µM -29% | [11]; [17] 50% | [11]; at 11.0 µM -17% | [11]; at 33.0 µM 2% | [11]; [18] 69% | [11]; at 50.0 µM 55% | [11]; at 100.0 µM 65% | [12]; at 1.2 µM -46% | [12]; at 3.7 µM -48% | [12]; at 11.0 µM -54% | [12]; at 33.0 µM -39% | [12]; at 100.0 µM 48% | [13]; at 1.2 µM -70% | [13]; at 3.7 µM -85% | [13]; at 11.0 µM -78% | [13]; at 33.0 µM -44% | [13]; at 100.0 µM 3% | [14]; at 1.2 µM -78% | [14]; at 3.7 µM -80% | [14]; at 11.0 µM -35% | [14]; at 33.0 µM -27% | [14]; at 100.0 µM 59% | [15]; [17] 44% | [15]; at 50.0 µM 49% | [16]; at 1.2 µM -44% | [16]; at 3.7 µM -72% | [16]; at 11.0 µM -72% | [16]; at 33.0 µM -58% | [16]; at 100.0 µM 45%

CC(=O)NC(c1nc2cc(C)c(C)cc2[nH]1)c1nc2cc(C)c(C)cc2[nH]1
active: [4]; at 100.0 µM 80% | [5]; [18] 94% | [6]; [18] 94% | [6]; at 100.0 µM 78% | [8]; [18] 78% | [10]; [18] 92% | [11]; [18] 82% | [11]; at 100.0 µM 82% | [14]; at 100.0 µM 73% | [15]; [18] 95%
inactive: [1]; at 1.2 µM 0% | [1]; at 3.7 µM -2% | [1]; at 11.0 µM 5% | [1]; at 33.0 µM 28% | [1]; at 100.0 µM 62% | [2]; at 1.2 µM -20% | [2]; at 3.7 µM -28% | [2]; at 11.0 µM -14% | [2]; at 33.0 µM 16% | [2]; at 100.0 µM 62% | [3]; at 1.2 µM -1% | [3]; at 3.7 µM 7% | [3]; at 11.0 µM 1% | [3]; at 33.0 µM 19% | [3]; at 100.0 µM 47% | [4]; at 1.2 µM 11% | [4]; at 3.7 µM 19% | [4]; at 11.0 µM 31% | [4]; at 33.0 µM 59% | [5]; at 1.2 µM 13% | [5]; at 3.7 µM 4% | [5]; [17] 29% | [5]; at 11.0 µM 15% | [5]; at 33.0 µM 39% | [5]; at 50.0 µM 61.3% | [5]; at 100.0 µM 67% | [6]; at 1.2 µM 11% | [6]; at 3.7 µM 15% | [6]; [17] 36% | [6]; at 11.0 µM 22% | [6]; at 33.0 µM 42% | [6]; at 50.0 µM 37.2% | [7]; at 1.2 µM -22% | [7]; at 3.7 µM -21% | [7]; at 11.0 µM -9% | [7]; at 33.0 µM 21% | [7]; at 100.0 µM 66% | [8]; [17] -16% | [8]; at 50.0 µM 57.5% | [9]; at 1.2 µM -11% | [9]; at 3.7 µM 2% | [9]; at 11.0 µM -18% | [9]; at 33.0 µM 12% | [9]; at 100.0 µM 62% | [10]; [17] 51% | [10]; at 50.0 µM 42.8% | [11]; at 1.2 µM -2% | [11]; at 3.7 µM 15% | [11]; [17] 16% | [11]; at 11.0 µM 22% | [11]; at 33.0 µM 56% | [11]; at 50.0 µM 63.1% | [12]; at 1.2 µM -27% | [12]; at 3.7 µM -25% | [12]; at 11.0 µM -20% | [12]; at 33.0 µM 20% | [12]; at 100.0 µM 60% | [13]; at 1.2 µM -45% | [13]; at 3.7 µM -33% | [13]; at 11.0 µM -17% | [13]; at 33.0 µM 19% | [13]; at 100.0 µM 64% | [14]; at 1.2 µM -4% | [14]; at 3.7 µM -2% | [14]; at 11.0 µM -1% | [14]; at 33.0 µM 36% | [15]; [17] 35% | [15]; at 50.0 µM 37.6% | [16]; at 1.2 µM -4% | [16]; at 3.7 µM 1% | [16]; at 11.0 µM 6% | [16]; at 33.0 µM 22% | [16]; at 100.0 µM 55%

CC(C)OC(=O)NNc1cc(Cl)ccc1Cl
inactive: [1]; at 1.2 µM 0% | [1]; at 3.7 µM 18% | [1]; at 11.0 µM 41% | [1]; at 33.0 µM 38% | [1]; at 100.0 µM 66% | [2]; at 1.2 µM -2% | [2]; at 3.7 µM 5% | [2]; at 11.0 µM 29% | [2]; at 33.0 µM 34% | [2]; at 100.0 µM 31% | [3]; at 1.2 µM 20% | [3]; at 3.7 µM 27% | [3]; at 11.0 µM 60% | [4]; at 1.2 µM -4% | [4]; at 3.7 µM 2% | [4]; at 11.0 µM 19% | [4]; at 33.0 µM 21% | [5]; at 1.2 µM -3% | [5]; at 3.7 µM 22% | [5]; [17] 19% | [5]; at 11.0 µM 41% | [5]; at 33.0 µM 36% | [5]; [18] 44% | [5]; at 50.0 µM 38% | [6]; at 1.2 µM -4% | [6]; at 3.7 µM 8%
active: [3]; at 33.0 µM 72% | [3]; at 100.0 µM 88% | [4]; at 100.0 µM 88% | [5]; at 100.0 µM 87%
